Laboratory results taken from PubChem BioAssay AID504832 (National Center for Advancing Translational Sciences (NCATS), 2011).
The campaign covered roughly 310,000 compounds. About 18,000 (5.8%) were called active. A call without a number means that no potency is given here. Not shown: some 22% with an inconclusive outcome. This is one part of a sample in which actives are shown more often than they occur. Calls come from the whole dose curve; as a rule, active = well fitted inhibition curve with a large enough effect; inconclusive = small, poorly fitted or top-dose-only effect, or another doubt; inactive = no such curve, though single readings can be large or run the other way.

Assay: Primary qHTS for delayed death inhibitors of the malarial parasite plastid, 48 hour incubation
Conditions: P. falciparum luciferase growth in erythrocytes; series mostly up to 28.7 µM
How it was run: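 Parasite viability was followed by luminescence of a genomically integrated firefly luciferase. Cultures held 0.1% parasitemia at 2% hematocrit (final), incubated under 5% CO2 at 37 C.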
Potency is the fitted concentration of half-maximal effect.

Structure (SMILES)	Potency
Cc1ccc(N(C(=O)c2ccc(CN3CCOCC3)o2)C(C(=O)NCCC(C)C)c2cccs2)c(C)c1 (stereo not drawn)	10.4 µM (active)
COc1ccc(C)cc1N(C)C(=O)c1coc(=O)c2ccccc12	inactive
Cc1cc(NC(=O)c2cnn3cccnc23)n(-c2ccccc2)n1	inactive
COc1ccc(C2=NO[C@@H]3C(=O)N(Cc4ccccc4)C(=O)[C@H]23)cc1OC	inactive
CCOc1ccccc1NS(=O)(=O)c1c[nH]c(C(=O)OC)c1	inactive
O=C(N/C(=C\c1ccc([N+](=O)[O-])cc1)C(=O)N1CCCCC1)c1ccco1	inactive
O=C1Nc2cc(C(=O)N3CCN(c4ccc(F)cc4)CC3)ccc2NC1CSCc1cccc(F)c1 (stereo not drawn)	inactive
CCc1cccc(CC)c1NC(=S)Nc1ccc2cn[nH]c2c1	inactive
CCOc1ccccc1Oc1cn[nH]c1-c1ccc(OC)cc1O	11.7 µM (active)
CC(=O)NC(CC(=O)Nc1nc(-c2ccccc2)c(C(C)=O)s1)c1ccccc1 (stereo not drawn)	inactive
CC(C)(C)C(=O)CSc1ccc(S(=O)(=O)N2CCCC2)cn1	inactive
C/C(=N\OCC(=O)O)c1ccc(Cl)cc1	inactive
N#CCc1ccc(NC(=O)c2ccccc2C(=O)Nc2ccc(CC#N)cc2)cc1	inactive
Cc1cccc(C)c1NC(=O)CNC(=O)c1c(C)nn(-c2ccccc2)c1C	inactive
CCOC(=O)c1c(C)[nH]c(C(=O)OCC(=O)N2CCCC2=O)c1C	inactive
CC(Sc1nnc(C2CC2)n1C1CC1)C(=O)Nc1ccc(C(N)=O)cc1 (stereo not drawn)	inactive
O=C(Cc1cccs1)Nc1ccc([N+](=O)[O-])cc1	inactive
Cc1nn(Cc2ccccc2)c(C)c1C(=O)NCCN1C(=O)S/C(=C\c2ccc(F)cc2)C1=O	inactive
COc1cc(OC)c(C(=O)NCc2ccc3c(c2)OCO3)cc1OC	inactive
O=C1C2CCCN2C(=O)N1CCCCN1CCN(c2cccc(C(F)(F)F)c2)CC1 (stereo not drawn)	inactive
CC(=O)Nc1nc(C)c(-c2csc(Nc3ccc(S(N)(=O)=O)cc3)n2)s1	inactive
COc1cccc(C(=O)N2CCC(n3nccc3NC(=O)C3CCOC3)CC2)c1 (stereo not drawn)	inactive
COc1cc(C2C(C#N)=C(C)NC3=C2C(=O)CC(C)(C)C3)ccc1O (stereo not drawn)	10.4 µM (active)
COc1ccc(C2CC(c3ccccc3)=NN2C(=O)c2ccc(Cl)c([N+](=O)[O-])c2)cc1 (stereo not drawn)	inactive
C=CCOc1c(CNn2cn[nH]c2=S)cccc1OC	inactive
CCC(C)n1c(-c2cc(OC)c(OC)c(OC)c2)nc2nc3ccccc3nc21 (stereo not drawn)	13.1 µM (active)

Structure (SMILES)	Potency
Cc1onc(-c2ccccc2)c1C(=O)N=C(N)c1ccc(Cl)cc1	inactive
COc1cc(OC)c(C(=O)OCC(=O)N2CC(=O)Nc3ccccc32)cc1OC	inactive
CC(C)c1nc2cc(C(=O)NC(C)c3cnn(C)c3)ccc2o1 (stereo not drawn)	inactive
CC(=O)N1CCc2c(sc(NC(=O)CCS(=O)(=O)c3ccccc3)c2C#N)C1	inactive
O=C(COC(=O)c1ccccc1F)Nc1cc(S(=O)(=O)N2CCOCC2)ccc1N1CCCC1	inactive
COc1ccc(-c2c3c(=O)n(C)c(=O)n(C)c3cn2NC(C)=O)cc1	inactive
CN(C)c1nc(=Nc2cccc(Cl)c2)ss1	1.04 µM (active)
COc1ccc(C(=O)NC2CC2)cc1OC1CCN(Cc2cnn(C)c2)CC1	inactive
COc1ccc(/C=C/C(=O)OCC(=O)Nc2cccc(Oc3ccccc3)c2)c(OC)c1	inactive
CCOC(CNC(=O)C1CCN(S(=O)(=O)c2ccc3nc4c(c(C(=O)O)c3c2)CC(C)CC4)CC1)OCC (stereo not drawn)	inactive
CCc1nc(NCCO)c(C#N)c2c1CCCC2	inactive
CCOC(=O)c1c(-c2ccccc2)oc2ccc(OC(=O)N(C)C)cc12	inactive
CCOC(=O)N1CCC(NC(=O)c2cnn3ccccc23)CC1	inactive
CN1C(=O)/C(=C/c2ccc(C(=O)NC3CCCC3)cc2)Oc2ccccc21	inactive
O=C(NC(Nc1nc2ccc([N+](=O)[O-])cc2s1)(C(F)(F)F)C(F)(F)F)c1ccccc1	1.65 µM (active)
O=C1NNC(c2ccccc2)=N/C1=C\c1ccc(Cl)cc1	6.57 µM (active)
CCCc1ccc(C(=O)COC(=O)CN2C(=O)NC3(CCCCC3C)C2=O)cc1 (stereo not drawn)	inactive
CCc1ccccc1NC(=O)c1ccc2snnc2c1	inactive
CC(Oc1ccc(Br)cc1)C(=O)NCC(c1ccco1)N1CCCCC1 (stereo not drawn)	11.7 µM (active)
COc1ccc(NC(=O)COc2ccc(C(=O)c3ccc(F)cc3)cc2)cc1S(N)(=O)=O	inactive
CSc1ccc(C(=O)C2CCCN(Cc3ccn[nH]3)C2)cc1 (stereo not drawn)	inactive
CC(OC(=O)CN1C(=O)COc2ccccc21)C(=O)NCc1ccc(F)cc1 (stereo not drawn)	inactive
CC(C)OP(=O)(OC(C)C)C(Nc1ccccc1)c1cccc([N+](=O)[O-])c1 (stereo not drawn)	inactive
COc1cc(OC)cc(-c2c(-c3cccs3)c3cc(-c4ccc(OC)cc4F)ccc3n2C)c1	13.1 µM (active)
O=C1C(Cc2ccc(O)cc2)NC(=S)N1Cc1ccccc1 (stereo not drawn)	2.94 µM (active)
COc1ccc(CCNC(=O)COC(=O)C2CC2C)cc1 (stereo not drawn)	inactive

Structure (SMILES)	Potency
O=C(Nc1cccc(S(=O)(=O)NC2=NCCC2)c1)C1CCCCC1	inactive
CCCNC(=O)CCc1c(C)nc2c(c(C)nn2-c2ccccc2)c1C	inactive
COC(=O)c1ccc(COC(=O)c2cnc(Cl)c(Cl)c2)cc1	inactive
CCc1ccc(-c2cc(C)no2)cc1S(=O)(=O)NCCc1ccc(S(N)(=O)=O)cc1	inactive
O=C(NCc1ccccc1Cl)C1CCCN1S(=O)(=O)c1ccc(F)cc1 (stereo not drawn)	inactive
CN(C)CCN(C(=O)C1=COCCO1)c1nc2ccc(Cl)cc2s1	inactive
CC(C)OC(=O)CN1C(=O)C(=O)c2ccccc21	2.62 µM (active)
Cc1ccc(S(=O)(=O)N(C)CC(=O)NCCc2c[nH]c3ccccc23)cc1	inactive
Cc1ccc(OC(=O)c2cncc(Br)c2)c(C)c1	inactive
COc1cccc(NC(=O)c2ccccc2N(Cc2ccccc2)S(C)(=O)=O)c1	inactive
Cc1ccc(C(=O)NCC(=O)NCc2cc(=O)n(C)c(=O)n2C)cc1	inactive
COc1ccc(NC(=O)CC2SC(N3CCCCC3)=NC2=O)cc1OC (stereo not drawn)	inactive
COc1cc(C(=O)NCc2nnc(SCC(=O)c3ccc(Cl)cc3)o2)cc(OC)c1OC	inactive
O=C(O)CCCn1c(=O)c2cccn2c2ccc(F)cc21	inactive
COc1ccc2oc(=O)c(C(=O)N3CCN(c4ccccc4F)CC3)cc2c1	inactive
COc1ccc(CCNC(=O)C(=O)NCc2ccccc2C)cc1OC	inactive
O=C(N/N=C/c1cccc(O)c1)c1cc2c(ccc3ccccc32)o1	inactive
COc1ccc(C(=O)O/N=C(\N)Cc2ccc(Cl)cc2Cl)cc1OC	13.1 µM (active)
Cc1cc2oc(=O)cc(CN3CCN(S(=O)(=O)c4cccs4)CC3)c2cc1C(C)C	10.4 µM (active)
CC(=O)c1ccc(N2CCN(CC(O)c3ccccc3)CC2)cc1 (stereo not drawn)	inactive
Cc1cc(C)c2c(=O)[nH]c(SCC(=O)Nc3ccc(Br)cc3)nc2n1	inactive
O=C(OCC(=O)N1CCCCCC1)c1cnc(Cl)c(Cl)c1	inactive
CCC1=C(OC(=O)N(CC)CC)N2C(=O)OC(=NCC3CC3)[C@]2(C)[C@H]2C1=CC[C@H]1C(=O)N(CC(=O)OC)C(=O)[C@H]12	inactive
CC(C)(C)OC(=O)N1CCC(NC(=O)c2[nH]cnc2C(=O)N[C@@H](Cc2ccccc2)C(=O)OCc2ccccc2)CC1	0.928 µM (active)
C/C(=N\NC(N)=S)c1cccnc1	inactive
CC1CN(C2CCCCC2)c2nc3c(c(=O)n(C)c(=O)n3C)n2C1 (stereo not drawn)	inactive

Structure (SMILES)	Potency
COc1ccccc1C(=O)COC(=O)CSCC(=O)Nc1cc(C)on1	inactive
COc1ccc(C2Nc3ccccc3C(=O)N2c2ccc(Cl)cc2)cc1Cn1cc([N+](=O)[O-])cn1 (stereo not drawn)	inactive
Clc1ccc(-n2nnnc2-c2cnc(-c3ccccn3)nc2-c2cccs2)cc1	3.7 µM (active)
Cc1ccc(NS(=O)(=O)c2cc3c(cc2C)NC(=O)CO3)cc1	inactive
Cc1cccc2[nH]c(CN(C)C(=O)C3CCC(=O)N(CCc4ccccc4)C3)nc12 (stereo not drawn)	inactive
COc1cccc(CNn2cn[nH]c2=S)c1OCc1ccccc1	10.4 µM (active)
COc1cc(NC(=O)c2cccs2)ccc1NC(=O)c1ccccc1Cl	inactive
COc1ccc(N2CCN(S(=O)(=O)c3ccc4c(c3)NC(=O)C(C)C(=O)N4)CC2)cc1 (stereo not drawn)	inactive
Cc1cccc(N(C(=O)c2ccc(CN3CCOCC3)o2)C(C(=O)NC2CCCCC2)c2ccc(F)cc2)c1 (stereo not drawn)	inactive
CCOc1ccc(NS(=O)(=O)c2ccc(C(=O)NCC(c3ccccc3OC)N3CCCC3)cc2)cc1 (stereo not drawn)	10.4 µM (active)
CC(=O)Nc1c2c(nn1-c1cccc(C)c1)CSC2	inactive
C=CCOc1ccc(C(=O)Nc2ccccc2C(=O)N2CCCC2)cc1	inactive
COc1cc(NS(=O)(=O)c2ccc(NC(=O)c3ccc([N+](=O)[O-])cc3)cc2)ncn1	inactive
Cc1csc(SCC(=O)N(c2ccccc2)C(C)C)n1	10.4 µM (active)
Cc1n[nH]c(=O)c2c(NC(=O)COC(=O)c3ncc(Cl)c(Cl)c3Cl)oc(C)c12	inactive
Cc1ccc(-c2csc(NC(=O)c3cccs3)n2)cc1	inactive
CCOC(=O)c1c(NC(=O)CSc2nccc(=O)[nH]2)sc(C)c1C	inactive
O=C(Nc1cc(S(=O)(=O)N2CCOCC2)ccc1OCC(F)(F)F)c1ccc(N2CCCC2=O)cc1	inactive
COc1cc(NC(=O)C2CC(c3ccccc3O)=NO2)c(OC)cc1Cl (stereo not drawn)	inactive
CCCN1CCn2c3c(c4cc(Br)ccc42)CCCC31 (stereo not drawn)	8.28 µM (active)
CCC(C)NC(=O)CSC1=Nc2ccccc2C2=NC(CCC(=O)NCc3ccco3)C(=O)N12 (stereo not drawn)	inactive
O=C(Nc1cccc(Cl)c1N1CCOCC1)c1cccnc1	inactive
CCOC(=O)c1ccccc1NC(=O)COC(=O)C(Cc1c[nH]c2ccccc12)NC(C)=O (stereo not drawn)	inactive
O=C(NCC(c1cccs1)N1CCOCC1)c1cc(Cl)ccc1[N+](=O)[O-] (stereo not drawn)	inactive
COc1ccccc1Nc1nc(N)nc(CSC(=S)N2CCOCC2)n1	inactive
